LmPK inhibitor: inhibitors of Leishmania mexicana pyruvate kinase | Q27686 | purified LmPK, Kinase-Glo ATP luminescence, 1 h | Potency, µM (series often up to 57.5 µM), inactives show top-dose activity change, negative = inhibition, most hits filed as inhibitors | 290,000 compounds, 0.37% hits | AID 1721; note: potency is the fitted concentration of half-maximal effect; % is set by controls: 0 for no effect and ±100 for the full control effect
Target sequence (Q27686 whole entry, looked up): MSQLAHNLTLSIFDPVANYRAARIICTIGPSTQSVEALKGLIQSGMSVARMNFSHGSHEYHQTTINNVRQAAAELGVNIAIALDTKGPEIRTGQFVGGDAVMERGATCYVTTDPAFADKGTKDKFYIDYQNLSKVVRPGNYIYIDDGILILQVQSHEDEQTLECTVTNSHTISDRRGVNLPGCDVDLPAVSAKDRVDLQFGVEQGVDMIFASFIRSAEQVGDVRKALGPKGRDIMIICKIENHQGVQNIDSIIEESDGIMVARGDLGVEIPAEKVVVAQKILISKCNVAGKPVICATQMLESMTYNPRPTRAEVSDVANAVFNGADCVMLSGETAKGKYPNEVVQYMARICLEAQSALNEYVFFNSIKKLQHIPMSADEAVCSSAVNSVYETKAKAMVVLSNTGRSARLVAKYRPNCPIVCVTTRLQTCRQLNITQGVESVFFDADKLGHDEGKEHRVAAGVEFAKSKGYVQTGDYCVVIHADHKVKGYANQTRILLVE
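Purified LmPK (0.1 nM) with 0.5 mM PEP and 0.1 mM ADP in imidazole buffer pH 7.2 with MgCl2/KCl, 1 h at room temperature. ATP formed was read by luciferase luminescence and normalized to no-enzyme and uninhibited controls.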
Shiga inhibitor: Shiga toxin inhibition. AID 2315. inhibition, % at 38.7 µM. 290,000 compounds, 9.2% hits. Vero cells, Shiga toxin protein synthesis inhibition reporter; in the data active = inhibition mostly above about 28%, no sharp cut-off; inactive = mostly below about 43%; note: 0% is about no effect
Pf growth 96h: P. falciparum growth inhibition at 96 hours | Potency, µM (top dose mostly 28.7 µM), inactives show at the highest dose activity change, negative = inhibition, most hits filed as inhibitors | 320,000 compounds, 6.9% hits | P. falciparum luciferase reporter growth, 96 h; note: potency is the fitted concentration of half-maximal effect; % is set by controls: 0 for no effect and ±100 for the full control effect
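Luminescence readout: decreased luciferase signal marks inhibited growth of reporter-expressing P. falciparum in infected red cells (2% hematocrit, 0.05% parasitemia final), exposed to compound two generations (96 h, 37 C, 5% CO2).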
Pf growth 48h: inhibits P. falciparum growth in the first generation, 48 h; Potency, µM (series often up to 28.7 µM), for inactives: at the top dose activity change, negative = inhibition, hits mostly inhibitors; 310,000 compounds, 5.9% hits; P. falciparum luciferase growth in erythrocytes, 48 h; note: potency is the fitted concentration of half-maximal effect; % is set by controls: 0 for no effect and ±100 for the full control effect
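Luciferase-expressing P. falciparum in infected erythrocytes (2% hematocrit, 0.1% parasitemia final) in RPMI 1640/0.5% Albumax were exposed to compound for 48 hours at 37 C, 5% CO2; growth read as luminescence.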
Cycloheximide cs: counter-screen hit for Shiga toxin inhibitors, cycloheximide; max response, %; cell reporter, cycloheximide protein synthesis inhibition counterscreen; 300,000 compounds, 12% hits; in the data active = max response mostly above about 13%, no sharp cut-off; inactive = mostly below about 14%; note: read at 38.3 µM for the half of the compounds with a filed dose; 0% is about no effect
The depositor's hits bear a star. Compounds with a hit are over-represented: about 22% of the library has one in this group of screens. Unless noted, calls come from the whole dose curve; as a rule, active = well fitted inhibition curve with a large enough effect; inconclusive = small, poorly fitted or top-dose-only effect, or another doubt; inactive = no such curve, though single readings can be large or run the other way.

What do the screens show for `N#Cc1ccccc1Cn1cc(C(=O)c2cccs2)c2ccccc21`?
LmPK inhibitor: -6%; Shiga inhibitor: 14; Pf growth 96h: 0%; Pf growth 48h: 15µM*; Cycloheximide cs: -1

Results for O=c1c2ccccc2nc(-c2ccco2)n1-c1nc2ccccc2s1 ?
LmPK inhibitor: 8%; Shiga inhibitor: 9; Pf growth 96h: 1µM*; Pf growth 48h: 0%; Cycloheximide cs: 2

What do the screens show for `O=C(Nc1ccc(O)c(-c2nc3ccccc3o2)c1)C1(c2ccccc2)CCCC1`?
LmPK inhibitor: 2%; Shiga inhibitor: 13; Pf growth 96h: 29%; Pf growth 48h: 15µM*; Cycloheximide cs: 5

What do the screens show for `COc1ccc(/C=N/n2c(C)nc3ccccc3c2=O)cc1`?
LmPK inhibitor: 1%; Shiga inhibitor: 38; Pf growth 96h: 67%; Pf growth 48h: 49%; Cycloheximide cs: -2

Results for COc1ccc(C(C(=O)NCCC(C)C)N(CCN2CCOCC2)C(=O)Cn2nnc3ccccc32)c(OC)c1 (stereo not drawn) ?
LmPK inhibitor: 1%; Shiga inhibitor: -11; Pf growth 96h: 5.2µM*; Pf growth 48h: inconclusive; Cycloheximide cs: -2

How did CC1(C)CC(=O)C(N=Nc2ccc(S(=O)(=O)N3CCOCC3)cc2)=C(O)C1 do in these assays?
LmPK inhibitor: -3%; Shiga inhibitor: -7; Pf growth 96h: 2%; Pf growth 48h: 9%; Cycloheximide cs: 9

How did COc1ccccc1CNC(=O)c1cc(S(=O)(=O)N2CCCCC2)c[nH]1 do in these assays?
LmPK inhibitor: -4%; Shiga inhibitor: -5; Pf growth 96h: -4%; Pf growth 48h: inconclusive; Cycloheximide cs: 4

What do the screens show for `CCN(C(=O)COC(=O)c1cccnc1Nc1ccccc1F)C1CCS(=O)(=O)C1` (stereo not drawn)?
LmPK inhibitor: inconclusive; Shiga inhibitor: 54*; Pf growth 96h: 159%; Pf growth 48h: 153%; Cycloheximide cs: 62*

How did O=C(CSc1nnc(-c2cccnc2)o1)Nc1ccccc1F do in these assays?
Pf growth 96h: 214%; Pf growth 48h: 96%

How did NC(=O)CC(NC(=O)Cc1ccc(Br)cc1)c1ccc(NCCN2CCCCC2)c([N+](=O)[O-])c1 (stereo not drawn) do in these assays?
LmPK inhibitor: 4%; Shiga inhibitor: 1; Pf growth 96h: 0.01µM*; Pf growth 48h: 29%; Cycloheximide cs: 2

How did CC(C)(C)n1ncc2c(=O)n(CC(=O)c3ccccc3)cnc21 do in these assays?
LmPK inhibitor: 5%; Shiga inhibitor: 81*; Pf growth 96h: 2.1µM*; Pf growth 48h: 275%; Cycloheximide cs: 56*

How did FC(F)Oc1ccc(-c2csc(NNC3=NCCCCC3)n2)cc1 do in these assays?
LmPK inhibitor: -5%; Shiga inhibitor: 35; Pf growth 96h: inconclusive; Pf growth 48h: inconclusive; Cycloheximide cs: 21*

What do the screens show for `Cc1nn2c(N)c(C#N)cnc2c1-c1ccc(Cl)cc1`?
LmPK inhibitor: 4%; Shiga inhibitor: -16; Pf growth 96h: 23%; Cycloheximide cs: 29

How did COC(=O)C(Cc1cccc(C)n1)(c1ccccc1)c1ccccc1 do in these assays?
LmPK inhibitor: 6%; Shiga inhibitor: 13; Pf growth 96h: inconclusive; Pf growth 48h: 9.3µM*; Cycloheximide cs: -6

Results for O=C(Nc1ccc(OCc2ccccc2)cc1)c1cccs1 ?
LmPK inhibitor: 7%; Pf growth 96h: 137%; Pf growth 48h: 76%; Cycloheximide cs: 44*

Results for COC(=O)[C@H](CCSC)NS(=O)(=O)c1ccccc1Br ?
LmPK inhibitor: 5%; Shiga inhibitor: -2; Pf growth 96h: -10%; Pf growth 48h: -2%; Cycloheximide cs: -5

How did CCN1CCN(Cc2cc(Br)ccc2O)CC1 do in these assays?
LmPK inhibitor: 1%; Shiga inhibitor: -2; Pf growth 48h: 13µM*; Cycloheximide cs: 0

What do the screens show for `O=C(Cn1cc(C(F)(F)F)ccc1=O)NC1CCCC1`?
Pf growth 96h: -3%; Pf growth 48h: -4%

Results for COC(=O)C1=C(c2ccc(-c3ccccc3)c(F)c2)C[C@@H]2CC[C@H]1N2C(=O)N1CCCC1 ?
Pf growth 96h: inconclusive; Pf growth 48h: 15µM*

How did Cc1nc(-c2cccc(NC(=O)C(C)Oc3ccccc3)c2)cs1 (stereo not drawn) do in these assays?
LmPK inhibitor: -2%; Shiga inhibitor: 14; Pf growth 96h: -12%; Pf growth 48h: -10%; Cycloheximide cs: 17

What do the screens show for `Cc1ccc(NC(=O)CCNS(=O)(=O)c2ccc(Br)s2)cc1`?
LmPK inhibitor: -3%; Shiga inhibitor: -15; Pf growth 96h: 21%; Pf growth 48h: 2%; Cycloheximide cs: 5

Results for CC1CCC(NC(=O)c2cc3c(s2)CS(=O)(=O)C3)CC1 (stereo not drawn) ?
LmPK inhibitor: 4%; Shiga inhibitor: 11; Pf growth 96h: 12µM*; Pf growth 48h: -9%; Cycloheximide cs: 12

How did COc1ccc(Nc2nccc(-c3cccc(N)c3)n2)cc1 do in these assays?
LmPK inhibitor: 0%; Shiga inhibitor: 71*; Pf growth 96h: 27%; Pf growth 48h: 103%; Cycloheximide cs: 68*

How did Cc1ccc(CNC(=O)C2CC3Cn4c(nc5cc6ccccc6cc54)C3N2C)o1 (stereo not drawn) do in these assays?
LmPK inhibitor: -2%; Shiga inhibitor: -5; Pf growth 96h: 35%; Pf growth 48h: inconclusive; Cycloheximide cs: -1

What do the screens show for `CC(=O)c1ccc(S(=O)(=O)Nc2ccc(-c3cn4c(n3)SCC4)cc2)cc1`?
LmPK inhibitor: 19%; Shiga inhibitor: -2; Pf growth 96h: 25%; Pf growth 48h: 22%; Cycloheximide cs: -1

Results for COC(=O)C1=C(c2ccc(F)cc2F)C[C@@H]2CC[C@H]1N2C(=O)NCC1CC1 ?
Pf growth 96h: 39%; Pf growth 48h: 24%

What do the screens show for `CC(=O)Nc1ccc(NC(=O)CSc2ccc(-c3cccnc3)nn2)cc1`?
LmPK inhibitor: -9%; Shiga inhibitor: -3; Pf growth 96h: inconclusive; Pf growth 48h: inconclusive; Cycloheximide cs: 1

What do the screens show for `CC(C)n1nc(C(=O)OCn2nnc3ccccc3c2=O)c2ccccc2c1=O`?
LmPK inhibitor: 0%; Shiga inhibitor: -9; Pf growth 96h: inconclusive; Pf growth 48h: 10%; Cycloheximide cs: -4

How did FC(F)(F)c1ccc(NCCc2ccccc2)nc1 do in these assays?
LmPK inhibitor: -3%; Shiga inhibitor: 19; Pf growth 96h: -25%; Pf growth 48h: 26%; Cycloheximide cs: 14*

How did O=c1c2c3c(sc2ncn1/N=C/c1cccnc1)CCCC3 do in these assays?
LmPK inhibitor: -1%; Shiga inhibitor: 100*; Pf growth 96h: -14%; Pf growth 48h: -12%; Cycloheximide cs: 26*

Assay outcomes deposited in PubChem BioAssay by National Center for Advancing Translational Sciences (NCATS).
